How the values were obtained:
Assay in all cases: log2 ratio of Biotin-Ahx-Ub-VS probe labelling (fragment/DMSO); higher = less target engagement (more negative = stronger competition), active = hit call of the paper (q ≤ 0.05, log2 ratio ≤ -1)
Conditions in all cases: compound concentration: 200 uM; treatment time: 3 h
USP34 = USP34 (UniProt Q70CQ2)
Outline: (§1)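 Labelled DUBs were enriched with NeutrAvidin, digested with LysC and trypsin, and run by diaPASEF LC-MS/MS. The labelling used Biotin-Ahx-Ub-VS at 0.5 µM final for 1 h on HEK293T lysate (495 µg per sample) previously treated in triplicate with fragment at 200 µM or vehicle for 3 h. Values are average log2 fragment/vehicle ratios by unpaired t-test on global-median-normalised Spectronaut quantities of proteins with ≥2 unique peptides.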

USP36 = target: T1, USP36 (UniProt Q9P275)
T1 sequence (whole entry): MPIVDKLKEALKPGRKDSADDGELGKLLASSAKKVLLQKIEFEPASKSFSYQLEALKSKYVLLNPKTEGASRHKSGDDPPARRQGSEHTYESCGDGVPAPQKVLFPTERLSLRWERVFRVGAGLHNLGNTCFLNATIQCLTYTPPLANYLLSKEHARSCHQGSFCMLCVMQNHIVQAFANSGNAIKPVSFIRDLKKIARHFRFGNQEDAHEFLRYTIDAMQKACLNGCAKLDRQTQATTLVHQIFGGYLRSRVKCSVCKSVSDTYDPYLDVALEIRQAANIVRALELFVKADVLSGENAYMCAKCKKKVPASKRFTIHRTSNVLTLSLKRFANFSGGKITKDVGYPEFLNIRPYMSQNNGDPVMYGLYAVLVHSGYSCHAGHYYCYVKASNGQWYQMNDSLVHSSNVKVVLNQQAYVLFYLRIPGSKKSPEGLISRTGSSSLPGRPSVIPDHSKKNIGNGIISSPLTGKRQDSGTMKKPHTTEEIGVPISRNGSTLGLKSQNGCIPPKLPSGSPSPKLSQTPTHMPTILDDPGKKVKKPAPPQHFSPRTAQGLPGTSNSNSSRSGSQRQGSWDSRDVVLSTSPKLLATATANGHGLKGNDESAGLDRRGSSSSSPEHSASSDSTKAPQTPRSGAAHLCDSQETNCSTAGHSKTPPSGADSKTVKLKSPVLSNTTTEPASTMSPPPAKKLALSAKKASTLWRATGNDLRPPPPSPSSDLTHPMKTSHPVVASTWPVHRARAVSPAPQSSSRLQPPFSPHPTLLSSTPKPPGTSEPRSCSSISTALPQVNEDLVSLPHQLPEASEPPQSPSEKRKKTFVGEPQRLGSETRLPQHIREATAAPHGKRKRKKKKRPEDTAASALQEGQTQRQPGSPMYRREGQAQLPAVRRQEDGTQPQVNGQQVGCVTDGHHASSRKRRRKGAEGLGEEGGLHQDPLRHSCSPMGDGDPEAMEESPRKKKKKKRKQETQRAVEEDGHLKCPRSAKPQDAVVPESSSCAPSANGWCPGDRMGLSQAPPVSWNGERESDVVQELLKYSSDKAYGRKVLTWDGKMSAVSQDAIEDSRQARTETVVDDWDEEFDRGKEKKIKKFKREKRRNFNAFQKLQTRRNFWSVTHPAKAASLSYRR
Outline: as §1

USP38 = target: T2, USP38 (UniProt Q8NB14)
T2 sequence (whole entry): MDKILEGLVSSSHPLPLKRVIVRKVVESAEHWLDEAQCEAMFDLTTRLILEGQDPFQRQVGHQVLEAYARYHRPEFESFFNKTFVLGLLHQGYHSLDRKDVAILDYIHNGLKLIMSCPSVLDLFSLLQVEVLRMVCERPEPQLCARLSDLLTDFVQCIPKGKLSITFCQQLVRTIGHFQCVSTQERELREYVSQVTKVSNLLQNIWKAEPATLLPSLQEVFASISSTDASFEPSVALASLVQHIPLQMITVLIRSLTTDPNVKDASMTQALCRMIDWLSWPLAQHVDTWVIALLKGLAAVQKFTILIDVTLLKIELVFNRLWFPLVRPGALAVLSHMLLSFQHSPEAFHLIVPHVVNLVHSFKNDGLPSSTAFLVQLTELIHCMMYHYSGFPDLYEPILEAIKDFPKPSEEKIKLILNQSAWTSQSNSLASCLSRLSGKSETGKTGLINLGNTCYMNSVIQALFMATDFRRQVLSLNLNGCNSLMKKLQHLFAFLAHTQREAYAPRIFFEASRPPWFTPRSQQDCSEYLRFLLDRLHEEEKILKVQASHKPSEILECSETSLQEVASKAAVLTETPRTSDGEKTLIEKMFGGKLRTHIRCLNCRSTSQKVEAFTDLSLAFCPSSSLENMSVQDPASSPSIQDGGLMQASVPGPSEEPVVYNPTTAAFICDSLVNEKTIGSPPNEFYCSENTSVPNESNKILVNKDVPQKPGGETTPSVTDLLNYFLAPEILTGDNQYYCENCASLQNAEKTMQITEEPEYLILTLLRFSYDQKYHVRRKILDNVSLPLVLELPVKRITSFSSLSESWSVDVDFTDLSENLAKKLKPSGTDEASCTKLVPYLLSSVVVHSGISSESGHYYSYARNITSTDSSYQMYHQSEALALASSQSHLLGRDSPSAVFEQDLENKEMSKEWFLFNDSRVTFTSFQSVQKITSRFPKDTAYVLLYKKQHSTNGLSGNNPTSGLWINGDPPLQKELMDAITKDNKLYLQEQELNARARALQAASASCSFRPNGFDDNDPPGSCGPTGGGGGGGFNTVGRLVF
Outline: as §1

USP39 = target: T3, USP39 (UniProt Q53GS9)
T3 sequence (whole entry): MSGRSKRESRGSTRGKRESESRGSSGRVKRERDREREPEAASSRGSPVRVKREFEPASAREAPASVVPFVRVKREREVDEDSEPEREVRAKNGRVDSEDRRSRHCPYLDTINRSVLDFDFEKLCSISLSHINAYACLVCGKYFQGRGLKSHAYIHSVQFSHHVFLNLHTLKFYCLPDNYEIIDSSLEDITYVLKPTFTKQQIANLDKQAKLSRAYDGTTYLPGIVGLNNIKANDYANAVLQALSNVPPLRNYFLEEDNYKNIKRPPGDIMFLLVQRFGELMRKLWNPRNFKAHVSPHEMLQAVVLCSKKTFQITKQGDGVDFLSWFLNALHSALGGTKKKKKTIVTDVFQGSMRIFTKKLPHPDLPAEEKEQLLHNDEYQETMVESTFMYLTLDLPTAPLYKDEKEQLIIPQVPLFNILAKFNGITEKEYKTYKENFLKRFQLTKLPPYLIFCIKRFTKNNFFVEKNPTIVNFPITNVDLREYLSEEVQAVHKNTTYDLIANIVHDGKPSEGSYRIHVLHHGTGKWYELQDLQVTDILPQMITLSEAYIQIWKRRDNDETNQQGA
Outline: as §1

USP4 = target: T4, USP4 (UniProt Q13107)
T4 sequence (whole entry): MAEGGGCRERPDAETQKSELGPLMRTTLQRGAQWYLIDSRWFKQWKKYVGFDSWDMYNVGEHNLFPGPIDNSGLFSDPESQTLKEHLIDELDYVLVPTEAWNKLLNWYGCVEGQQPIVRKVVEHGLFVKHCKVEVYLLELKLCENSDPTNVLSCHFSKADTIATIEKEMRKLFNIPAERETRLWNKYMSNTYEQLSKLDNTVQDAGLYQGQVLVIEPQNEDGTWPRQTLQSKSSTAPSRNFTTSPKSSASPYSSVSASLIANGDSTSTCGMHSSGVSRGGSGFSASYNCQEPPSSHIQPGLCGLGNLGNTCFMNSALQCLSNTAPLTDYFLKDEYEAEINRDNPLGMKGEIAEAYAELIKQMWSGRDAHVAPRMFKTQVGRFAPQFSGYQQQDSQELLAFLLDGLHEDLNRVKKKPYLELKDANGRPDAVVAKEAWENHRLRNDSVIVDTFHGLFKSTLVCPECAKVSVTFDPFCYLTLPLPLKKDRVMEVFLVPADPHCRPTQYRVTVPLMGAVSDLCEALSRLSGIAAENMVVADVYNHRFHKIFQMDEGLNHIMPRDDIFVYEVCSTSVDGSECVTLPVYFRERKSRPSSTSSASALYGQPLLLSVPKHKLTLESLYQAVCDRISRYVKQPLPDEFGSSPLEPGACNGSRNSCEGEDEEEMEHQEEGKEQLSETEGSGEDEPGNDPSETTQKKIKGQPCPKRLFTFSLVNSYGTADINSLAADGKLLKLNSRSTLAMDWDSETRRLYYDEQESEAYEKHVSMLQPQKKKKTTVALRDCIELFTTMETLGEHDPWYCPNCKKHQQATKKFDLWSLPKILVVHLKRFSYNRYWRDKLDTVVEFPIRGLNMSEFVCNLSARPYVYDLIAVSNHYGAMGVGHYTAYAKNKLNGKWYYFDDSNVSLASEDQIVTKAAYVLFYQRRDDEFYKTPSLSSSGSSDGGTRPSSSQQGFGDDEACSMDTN
Outline: as §1

Measured: log2 ratio of Biotin-Ahx-Ub-VS probe labelling

Sequence of USP34 (Q70CQ2 whole entry, the tested form may be a part): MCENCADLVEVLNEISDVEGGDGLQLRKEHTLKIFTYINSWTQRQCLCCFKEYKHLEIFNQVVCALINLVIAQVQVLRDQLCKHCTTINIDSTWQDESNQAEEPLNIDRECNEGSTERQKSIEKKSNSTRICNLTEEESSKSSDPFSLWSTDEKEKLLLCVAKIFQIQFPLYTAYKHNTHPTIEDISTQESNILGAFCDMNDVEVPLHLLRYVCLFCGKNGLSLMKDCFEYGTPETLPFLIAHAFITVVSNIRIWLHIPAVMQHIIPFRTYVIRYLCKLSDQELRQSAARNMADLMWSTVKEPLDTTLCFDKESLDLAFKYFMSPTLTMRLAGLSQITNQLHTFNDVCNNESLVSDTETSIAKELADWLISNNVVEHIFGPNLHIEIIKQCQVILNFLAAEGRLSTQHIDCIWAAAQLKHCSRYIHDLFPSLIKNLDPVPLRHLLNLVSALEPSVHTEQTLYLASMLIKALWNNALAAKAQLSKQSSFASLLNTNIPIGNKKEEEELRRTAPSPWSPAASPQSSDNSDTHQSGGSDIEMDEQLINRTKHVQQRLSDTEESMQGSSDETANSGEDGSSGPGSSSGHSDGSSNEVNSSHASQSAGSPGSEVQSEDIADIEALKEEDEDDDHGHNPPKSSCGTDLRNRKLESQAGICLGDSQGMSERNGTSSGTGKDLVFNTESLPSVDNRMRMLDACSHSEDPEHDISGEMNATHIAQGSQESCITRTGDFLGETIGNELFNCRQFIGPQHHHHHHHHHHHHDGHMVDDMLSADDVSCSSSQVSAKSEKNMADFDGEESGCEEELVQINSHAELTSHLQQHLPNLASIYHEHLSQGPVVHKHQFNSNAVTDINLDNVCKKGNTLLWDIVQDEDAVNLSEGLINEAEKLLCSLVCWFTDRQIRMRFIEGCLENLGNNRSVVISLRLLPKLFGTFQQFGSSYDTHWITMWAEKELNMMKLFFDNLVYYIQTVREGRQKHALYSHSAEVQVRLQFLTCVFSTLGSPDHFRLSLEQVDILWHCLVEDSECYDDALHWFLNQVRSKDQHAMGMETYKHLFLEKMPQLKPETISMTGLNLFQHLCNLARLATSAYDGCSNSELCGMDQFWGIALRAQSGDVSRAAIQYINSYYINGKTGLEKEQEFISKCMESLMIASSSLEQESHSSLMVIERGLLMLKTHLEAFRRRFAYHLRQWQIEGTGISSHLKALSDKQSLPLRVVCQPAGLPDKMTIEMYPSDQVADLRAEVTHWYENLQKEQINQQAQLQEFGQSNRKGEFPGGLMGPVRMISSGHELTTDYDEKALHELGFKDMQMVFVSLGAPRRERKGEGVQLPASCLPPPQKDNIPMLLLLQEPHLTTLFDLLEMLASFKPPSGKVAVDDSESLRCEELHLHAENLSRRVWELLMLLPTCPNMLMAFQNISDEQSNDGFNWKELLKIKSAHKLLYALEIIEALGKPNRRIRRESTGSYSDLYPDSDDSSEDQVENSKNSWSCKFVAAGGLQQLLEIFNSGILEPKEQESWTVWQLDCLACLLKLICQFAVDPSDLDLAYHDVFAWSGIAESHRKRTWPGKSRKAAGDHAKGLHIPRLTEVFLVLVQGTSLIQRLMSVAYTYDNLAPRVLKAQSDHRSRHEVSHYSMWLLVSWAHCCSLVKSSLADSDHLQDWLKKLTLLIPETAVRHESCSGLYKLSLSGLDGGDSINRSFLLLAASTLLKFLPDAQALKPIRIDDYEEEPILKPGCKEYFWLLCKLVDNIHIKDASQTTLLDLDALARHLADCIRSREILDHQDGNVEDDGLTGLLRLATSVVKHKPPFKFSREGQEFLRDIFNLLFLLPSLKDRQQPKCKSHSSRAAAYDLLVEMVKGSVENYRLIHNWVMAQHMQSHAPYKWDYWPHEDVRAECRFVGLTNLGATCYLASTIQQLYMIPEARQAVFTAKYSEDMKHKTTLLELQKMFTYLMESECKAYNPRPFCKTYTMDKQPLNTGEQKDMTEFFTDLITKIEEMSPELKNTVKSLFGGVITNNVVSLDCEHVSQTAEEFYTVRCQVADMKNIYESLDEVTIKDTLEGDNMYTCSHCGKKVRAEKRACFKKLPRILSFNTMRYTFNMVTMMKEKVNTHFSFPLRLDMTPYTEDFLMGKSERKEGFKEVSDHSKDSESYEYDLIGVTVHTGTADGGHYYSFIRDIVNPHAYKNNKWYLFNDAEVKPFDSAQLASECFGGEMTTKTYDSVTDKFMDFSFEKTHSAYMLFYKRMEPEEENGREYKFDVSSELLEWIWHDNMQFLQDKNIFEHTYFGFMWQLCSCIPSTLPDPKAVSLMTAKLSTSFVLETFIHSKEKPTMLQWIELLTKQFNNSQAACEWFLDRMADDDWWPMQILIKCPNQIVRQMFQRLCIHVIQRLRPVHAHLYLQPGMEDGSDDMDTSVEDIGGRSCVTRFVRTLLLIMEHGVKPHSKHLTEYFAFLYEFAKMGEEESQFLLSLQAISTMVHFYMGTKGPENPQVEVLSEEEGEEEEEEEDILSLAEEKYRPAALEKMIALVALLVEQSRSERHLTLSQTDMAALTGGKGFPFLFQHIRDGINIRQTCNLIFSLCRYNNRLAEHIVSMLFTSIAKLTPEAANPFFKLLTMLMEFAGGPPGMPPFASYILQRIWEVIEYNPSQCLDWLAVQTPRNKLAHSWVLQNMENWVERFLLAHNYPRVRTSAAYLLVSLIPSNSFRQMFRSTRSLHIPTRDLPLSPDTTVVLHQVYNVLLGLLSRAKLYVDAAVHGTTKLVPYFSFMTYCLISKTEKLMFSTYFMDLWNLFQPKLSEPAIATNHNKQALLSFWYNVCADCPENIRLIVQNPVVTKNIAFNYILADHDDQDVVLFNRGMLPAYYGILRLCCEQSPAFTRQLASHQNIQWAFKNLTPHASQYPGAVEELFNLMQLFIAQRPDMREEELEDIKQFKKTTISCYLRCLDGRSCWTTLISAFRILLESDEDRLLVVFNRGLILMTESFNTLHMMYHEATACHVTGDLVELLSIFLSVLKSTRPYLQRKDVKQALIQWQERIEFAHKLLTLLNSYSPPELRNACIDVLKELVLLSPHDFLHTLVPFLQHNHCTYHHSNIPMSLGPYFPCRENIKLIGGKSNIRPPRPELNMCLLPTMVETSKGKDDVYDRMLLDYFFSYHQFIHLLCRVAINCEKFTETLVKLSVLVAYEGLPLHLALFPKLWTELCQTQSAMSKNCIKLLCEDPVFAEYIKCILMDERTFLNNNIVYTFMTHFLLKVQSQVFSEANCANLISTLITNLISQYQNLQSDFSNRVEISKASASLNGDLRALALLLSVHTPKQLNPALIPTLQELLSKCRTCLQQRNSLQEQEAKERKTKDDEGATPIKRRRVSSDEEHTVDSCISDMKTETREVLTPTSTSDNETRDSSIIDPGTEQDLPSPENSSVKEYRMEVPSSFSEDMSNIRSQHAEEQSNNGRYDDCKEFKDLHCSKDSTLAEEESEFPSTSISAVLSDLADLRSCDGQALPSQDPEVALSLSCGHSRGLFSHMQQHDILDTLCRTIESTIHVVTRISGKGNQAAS

O=C(CCl)N1CCCC1c1ccsc1 (stereo not given)
inactive: USP34 -0.191 | USP36 -0.111 | USP38 -0.0937 | USP39 -0.0825 | USP4 -0.821

— the supplement of paper PMC11732987, “Enantioselective OTUD7B fragment discovery through chemoproteomics screening and high-throughput optimisation” (Communications Chemistry, 2025)
